# According to PubChem BioAssay:
# Active and inactive are the calls of the source. Unless noted, how the calls were made is not given here.
# Key:
# [1] = liver-stage malaria parasite growth inhibition, primary screen, cell-based, HepG2, luciferase luminescence, HepG2 viability (AID 624349; in the data active means parasite load remaining mostly below about 12%, no sharp cut-off; inactive means mostly above about 10%;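 further: 100% = mean of DMSO negative control wells on the same plate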); conditions: P. berghei liver stage in HepG2, luciferase luminescence, concentration not given here; parasite load remaining: stronger effect = lower value; viability: measured here: HepG2 viability without parasites
# [2] = Cy5 fluorescence interference with SSB-bound oligo, artefact control for HCV NS3 helicase inhibitor project, biochemical, NIH Clinical Collection, E. coli SSB (AID 743268)
# [3] = tested on: Hepatitis C virus NS3 helicase; assay: HCV NS3 helicase inhibitors, primary screen, biochemical, fluorescence polarization, NIH Clinical Collection (AID 743270); conditions: NS3 helicase binding to Cy5-dT15 DNA, stronger effect = higher value, concentration not given here
# [4] = target: Single-stranded DNA-binding protein (Escherichia coli (strain K12)) (UniProt P0AGE0); assay: E. coli SSB displacement from DNA, counter-screen for HCV NS3 helicase inhibitor project, biochemical, fluorescence polarization, NIH Clinical Collection (AID 743271; in the data active means inhibition above about 28%); conditions: stronger effect = higher value, concentration not given here
# [5] = fluorescence interference in NS3h assay format, artefact control for HCV NS3 helicase inhibitor project, biochemical, NIH Clinical Collection (AID 743272); conditions: fluorescence interference counterscreen, stronger effect = lower value;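 further: HCV NS3 helicase with a Cy5 labelled single stranded DNA probe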
# [6] = tested on: Aerobactin synthetase IucA (Klebsiella pneumoniae); assay: IucA aerobactin synthetase inhibitors, biochemical, Tocris library, absorbance (AID 1345561); conditions: purified IucA enzyme assay, absorbance (OD) read-out; stronger effect = lower value;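 tested at 8 µM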;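 further: 100% = enzyme without compound and 0% = no enzyme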
# [7] = sensitizers of A549 cells to miR-34 induction, primary screen, imaging, A549 dox-inducible miR-34, nuclei and caspase counts (AID 1347080;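 active means compounds whose cell count with miR-34 switched on is under 0.7 times the count with it off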); conditions: A549 miR-34 inducible, Hoechst nuclei count, 48 h
# [8] = viability rescue of complex I mutant cybrids, primary screen, cell-based, galactose medium, ATP luminescence (AID 1645843;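 active means z-score of at least 1.8 in each of two replicates, scored against plate mean and spread of sample wells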;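 further: positive z means more ATP and so rescue of galactose-driven cybrid death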); conditions: complex I mutant cybrid cells, 72 h, stronger effect = higher value
# [9] = circadian clock period modulators, cell-based, LOPAC library, luminescence reporter (AID 2774); conditions: circadian reporter cells, at 7 µM, actives lie on both sides;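 further: values are relative to mean of DMSO wells on each plate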
# [10] = tested on: Hepatitis C virus NS3 helicase; assay: HCV NS3 helicase inhibitors, primary screen, biochemical, fluorescence polarization, LOPAC1280 library (AID 687035; in the data active means inhibition above about 37%); conditions: Purified HCV NS3 helicase, Cy5-dT15 ssDNA binding fluorescence polarization; stronger effect = higher value; concentration not given here
# [11] = Cy5 fluorescence quenching or enhancement artefacts, artefact control for HCV NS3 helicase inhibitor project, biochemical, LOPAC1280 (AID 687037); conditions: Cy5-DNA-NS3h complex fluorescence interference counterscreen
# [12] = measured here: relative caspase fold change +Dox/-Dox
# [13] = measured here: total cells with miR-34 induction, stronger effect = lower value
# [14] = measured here: total cells without miR-34 induction
# [15] = stronger effect = lower value, cell number ratio, induced over uninduced
structure (smiles),measurement,setting,value
Oc1ccc2c3c1O[C@H]1c4[nH]c5ccccc5c4C[C@@]4(O)C(C2)N(CC2CC2)CC[C@]314,parasite load remaining,[1],46.5% (inactive)
same,viability,[1],62.3%
same,fluorescence ratio,[2],0.91 (inactive)
same,inhibition,[3],-1.19% (inactive)
same,inhibition,[4],-0.1% (inactive)
same,fluorescence ratio,[5],0.89 (inactive)
same,remaining activity,[6],101% (inactive)
same,fold change,[7]; stronger effect = lower value,1.03 (inactive)
same,fold change,[7]; [12],0.989
same,cell count,[7]; [13],8920
same,cell count,[7]; [14],8700
same,z-score,[8],0.53 (inactive)
S=C=Nc1cccc(C2(N3CCCCC3)CCCCC2)c1,period change,[9],0.05 h (inactive)
same,remaining activity,[6],122% (inactive)
same,fold change,[7]; [15],0.942 (inactive)
same,fold change,[7]; [12],0.732
same,cell count,[7]; [13],9100
same,cell count,[7]; [14],9670
same,z-score,[8],0.62 (inactive)
CC(C)(Cc1c[nH]c2ccc(Cl)cc12)NCCOc1ccccc1OCC1CC1,remaining activity,[6],119% (inactive)
same,fold change,[7]; [15],0.921 (inactive)
same,fold change,[7]; [12],1.09
same,cell count,[7]; [13],226
same,cell count,[7]; [14],246
same,z-score,[8],-1.23 (inactive)
C[C@H](N)Cc1cnc[nH]1,remaining activity,[6],92.3% (inactive)
same,fold change,[7]; [15],0.997 (inactive)
same,fold change,[7]; [12],1.13
same,cell count,[7]; [13],9180
same,cell count,[7]; [14],9200
same,z-score,[8],0.12 (inactive)
COC1(C[S@@](=O)c2ccccc2)CCN(CCc2c[nH]c3ccc(F)cc23)CC1,remaining activity,[6],113% (inactive)
same,fold change,[7]; [15],0.956 (inactive)
same,fold change,[7]; [12],1.03
same,cell count,[7]; [13],8390
same,cell count,[7]; [14],8770
same,z-score,[8],-0.4 (inactive)
C=C(C)CN1CC[C@]23c4c5ccc(O)c4O[C@H]2c2[nH]c4ccccc4c2C[C@@]3(O)C1C5,parasite load remaining,[1],2.83% (inactive)
same,viability,[1],29.3%
same,fluorescence ratio,[2],0.95 (inactive)
same,inhibition,[3],-1.97% (inactive)
same,inhibition,[4],1.97% (inactive)
same,fluorescence ratio,[5],0.93 (inactive)
same,remaining activity,[6],92% (inactive)
same,fold change,[7]; stronger effect = lower value,0.859 (inactive)
same,fold change,[7]; [12],0.814
same,cell count,[7]; [13],5020
same,cell count,[7]; [14],5850
same,z-score,[8],-0.785 (inactive)
N[C@]1(C(=O)O)CC[C@@H](C(=O)O)C1 (racemic),remaining activity,[6],103% (inactive)
same,fold change,[7]; [15],0.971 (inactive)
same,fold change,[7]; [12],0.73
same,cell count,[7]; [13],7990
same,cell count,[7]; [14],8230
same,z-score,[8],0.095 (inactive)
CCOC(=O)c1ncc2[nH]c3ccc(OCc4ccccc4)cc3c2c1COC,remaining activity,[6],105% (inactive)
same,fold change,[7]; [15],0.974 (inactive)
same,fold change,[7]; [12],1.71
same,cell count,[7]; [13],2080
same,cell count,[7]; [14],2130
same,z-score,[8],-0.79 (inactive)
COc1ccc2c(c1)c(CCN1CCOCC1)c(C)n2C(=O)c1cccc(Cl)c1Cl,inhibition,[10],-1% (inactive)
same,fluorescence ratio (interference),[11],1.1 (inactive)
same,remaining activity,[6],101% (inactive)
same,fold change,[7]; [15],0.915 (inactive)
same,fold change,[7]; [12],1.25
same,cell count,[7]; [13],6500
same,cell count,[7]; [14],7100
same,z-score,[8],-0.005 (inactive)
CN1CCN(c2ccc3ccccc3n2)CC1,period change,[9],-0.045 h (inactive)
same,remaining activity,[6],109% (inactive)
same,fold change,[7]; [15],0.923 (inactive)
same,fold change,[7]; [12],0.813
same,cell count,[7]; [13],8930
same,cell count,[7]; [14],9670
same,z-score,[8],-0.58 (inactive)
C=CCN1C[C@H](C)N([C@H](c2ccc(C(=O)N(CC)CC)cc2)c2cccc(O)c2)C[C@H]1C,remaining activity,[6],99.4% (inactive)
same,fold change,[7]; [15],0.929 (inactive)
same,fold change,[7]; [12],0.728
same,cell count,[7]; [13],8160
same,cell count,[7]; [14],8780
same,z-score,[8],-0.17 (inactive)
CCCN(C/C=C/I)C1CCc2ccc(O)cc2C1 (stereo not given),remaining activity,[6],102% (inactive)
same,fold change,[7]; [15],0.904 (inactive)
same,fold change,[7]; [12],0.638
same,cell count,[7]; [13],8360
same,cell count,[7]; [14],9250
same,z-score,[8],-0.23 (inactive)
CCCN(CCC)[C@@H]1CCc2c(OC)cccc2[C@@H]1C,remaining activity,[6],103% (inactive)
same,fold change,[7]; [15],0.92 (inactive)
same,fold change,[7]; [12],0.674
same,cell count,[7]; [13],8420
same,cell count,[7]; [14],9160
same,z-score,[8],0.925 (inactive)
O=C1NC(=O)c2c1c1c3ccccc3[nH]c1c1[nH]c3ccccc3c21,parasite load remaining,[1],79.1% (inactive)
same,viability,[1],159%
same,remaining activity,[6],93.4% (inactive)
same,fold change,[7]; stronger effect = lower value,0.78 (inactive)
same,fold change,[7]; [12],1.58
same,cell count,[7]; [13],3660
same,cell count,[7]; [14],4680
same,z-score,[8],-0.6 (inactive)
Oc1ccc2c3c1O[C@H]1c4oc5ccccc5c4C[C@@]4(O)C(C2)N(CC2CC2)CC[C@]314,remaining activity,[6],104% (inactive)
same,fold change,[7]; stronger effect = lower value,0.944 (inactive)
same,fold change,[7]; [12],0.874
same,cell count,[7]; [13],9060
same,cell count,[7]; [14],9600
same,z-score,[8],-0.325 (inactive)
CN1C2CCC1CC(OC(c1ccccc1)c1ccc(Cl)cc1)C2 (stereo not given),period change,[9],0.035 h (inactive)
same,remaining activity,[6],92.9% (inactive)
same,fold change,[7]; [15],0.909 (inactive)
same,fold change,[7]; [12],1.16
same,cell count,[7]; [13],4530
same,cell count,[7]; [14],4990
same,z-score,[8],-1.1 (inactive)
O=C1NC(=O)c2c1c1c3ccccc3n3c1c1c2c2ccccc2n1C1CCC3O1,parasite load remaining,[1],66.3% (inactive)
same,viability,[1],60.2%
same,remaining activity,[6],103% (inactive)
same,fold change,[7]; [15],1.12 (inactive)
same,fold change,[7]; [12],1.11
same,cell count,[7]; [13],5410
same,cell count,[7]; [14],4820
same,z-score,[8],-0.395 (inactive)
CC1=C(O)C(=O)[C@@H]2O[C@@H]2C1=O,remaining activity,[6],113% (inactive)
same,fold change,[7]; [15],0.983 (inactive)
same,fold change,[7]; [12],1
same,cell count,[7]; [13],7990
same,cell count,[7]; [14],8130
same,z-score,[8],0.005 (inactive)
C(=C\c1ccccc1)/CN1CCN(CCOC(c2ccccc2)c2ccccc2)CC1,remaining activity,[6],119% (inactive)
same,fold change,[7]; [15],0.938 (inactive)
same,fold change,[7]; [12],0.604
same,cell count,[7]; [13],5420
same,cell count,[7]; [14],5780
same,z-score,[8],-1.21 (inactive)
